Experimental data taken from PubChem BioAssay (NCATS).
Records with an inconclusive call do not appear. Calls of active or inactive are those of the source. The call rests on the fitted dose curve; in most records, active means well fitted cell-killing curve with a large enough effect; inconclusive means small, poorly fitted or top-dose-only effect, or effect the other way; inactive means flat fitted curve, though single readings scatter.

Key:
Experiment in all cases: Primary qHTS to identify gynecologic anti-cancer compounds using libraries of approved drugs and bioactive compounds (AID 1345084); further: nearly all actives have a fitted effect of over 55% in size
C33A = conditions: Gynecologic cancer cell panel viability, ATPlite luminescence, 48 h; series mostly up to 57.5 µM
Method in brief: (§1)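 ATP-based viability (ATPlite), 1,000 cells/well, 16 h pre-incubation, 48 h compound at 37 C, 5% CO2, 15 min RT before read.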

CAOV3 = conditions: Gynecologic cancer cell panel viability, ATPlite luminescence, 48 h; series mostly up to 57.5 µM
Method in brief: as §1

CASKI = conditions: Gynecologic cancer cell panel viability, ATPlite luminescence, 48 h; series mostly up to 57.5 µM
Method in brief: as §1

Es-2 = conditions: Gynecologic cancer cell panel viability, ATPlite luminescence, 48 h; series mostly up to 57.5 µM
Method in brief: as §1

HeLa = conditions: Gynecologic cancer cell panel viability, ATPlite luminescence, 48 h; series mostly up to 57.5 µM
Method in brief: as §1

Hek293T = conditions: Gynecologic cancer cell panel viability, ATPlite luminescence, 48 h, control line for the selectivity index; series mostly up to 57.5 µM
Method in brief: as §1

JEG-3 = conditions: Gynecologic cancer cell panel viability, ATPlite luminescence, 48 h; series mostly up to 57.5 µM
Method in brief: as §1

OV90 = conditions: Gynecologic cancer cell panel viability, ATPlite luminescence, 48 h; series mostly up to 57.5 µM
Method in brief: as §1

PA-1 = conditions: Gynecologic cancer cell panel viability, ATPlite luminescence, 48 h; series mostly up to 57.5 µM
Method in brief: as §1

SKOV3 = conditions: Gynecologic cancer cell panel viability, ATPlite luminescence, 48 h; series mostly up to 57.5 µM
Method in brief: as §1

Tov-21-G = conditions: Gynecologic cancer cell panel viability, ATPlite luminescence, 48 h; series mostly up to 57.5 µM
Method in brief: as §1

Tov112D = conditions: Gynecologic cancer cell panel viability, ATPlite luminescence, 48 h; series mostly up to 57.5 µM
Method in brief: as §1
On the % scale 0 is the no-effect control and ±100 the full control effect.

CC1(C)[C@@H]2CC=C(CO[C@@H]3O[C@H](CO[C@@H]4OC[C@H](O)[C@H](O)[C@H]4O)[C@@H](O)[C@H](O)[C@H]3O)[C@H]1C2
inactive: Potency (C33A) | Potency (CAOV3) | outcome (CASKI) | Potency (Es-2) | Potency (HeLa) | Potency (Hek293T) | Potency (JEG-3) | Potency (OV90) | Potency (PA-1) | Potency (SKOV3) | Potency (Tov-21-G) | Potency (Tov112D)

COc1c(C)c(OCC(O)C(C)(C)O)cc2c1CNC2=O (stereo not given)
inactive: Potency (C33A) | Potency (CAOV3) | outcome (CASKI) | Potency (Es-2) | Potency (HeLa) | Potency (Hek293T) | Potency (JEG-3) | Potency (OV90) | Potency (PA-1) | Potency (SKOV3) | Potency (Tov-21-G) | Potency (Tov112D)

CC1=CCC2C(C)(C)CCCC2(C)C1CC12OC1C(O)C(CO)=CC2O (stereo not given)
inactive: Potency (C33A) | Potency (CAOV3) | outcome (CASKI) | Potency (Es-2) | Potency (HeLa) | Potency (Hek293T) | Potency (JEG-3) | Potency (OV90) | Potency (PA-1) | Potency (SKOV3) | Potency (Tov-21-G) | Potency (Tov112D)

OC[C@H]1O[C@@H](OCCc2ccccc2)[C@H](O)[C@@H](O)[C@@H]1O
inactive: Potency (C33A) | Potency (CAOV3) | outcome (CASKI) | Potency (Es-2) | Potency (HeLa) | Potency (Hek293T) | Potency (JEG-3) | Potency (OV90) | Potency (PA-1) | Potency (SKOV3) | Potency (Tov-21-G) | Potency (Tov112D)

CC(C)c1ccc2c(c1)C(O)CC1C(C)(C(=O)O)CCCC21C (stereo not given)
inactive: Potency (C33A) | Potency (CAOV3) | outcome (CASKI) | Potency (Es-2) | Potency (HeLa) | Potency (Hek293T) | Potency (JEG-3) | Potency (OV90) | Potency (PA-1) | Potency (SKOV3) | Potency (Tov-21-G) | Potency (Tov112D)

COc1cc(O)c(C(=O)O)c(CCc2ccccc2)c1
inactive: Potency (C33A) | Potency (CAOV3) | outcome (CASKI) | Potency (Es-2) | Potency (HeLa) | Potency (Hek293T) | Potency (JEG-3) | Potency (OV90) | Potency (PA-1) | Potency (SKOV3) | Potency (Tov-21-G) | Potency (Tov112D)

CC1=CC(=O)CC(C)(C)C1CCC(C)O[C@@H]1O[C@H](CO)[C@@H](O)[C@H](O)[C@H]1O (stereo not given in full)
inactive: Potency (C33A) | Potency (CAOV3) | outcome (CASKI) | Potency (Es-2) | Potency (HeLa) | Potency (Hek293T) | Potency (JEG-3) | Potency (OV90) | Potency (PA-1) | Potency (SKOV3) | Potency (Tov-21-G) | Potency (Tov112D)

COc1cc(/C=C/c2ccccc2)c(C(=O)O)c(O)c1CC=C(C)C
inactive: Potency (C33A) | Potency (CAOV3) | outcome (CASKI) | Potency (Es-2) | Potency (HeLa) | Potency (Hek293T) | Potency (JEG-3) | Potency (OV90) | Potency (PA-1) | Potency (SKOV3) | Potency (Tov-21-G) | Potency (Tov112D)

COCC1OC(OC(C)(C)C2CCC3(C)C=C(C4CCC5C4(C)CC(O)C4OC(C(C)(C)O)CCC45C)CCC3O2)C(NC(C)=O)C(O)C1O (stereo not given)
inactive: Potency (C33A) | Potency (CAOV3) | outcome (CASKI) | Potency (Es-2) | Potency (HeLa) | Potency (Hek293T) | Potency (JEG-3) | Potency (OV90) | Potency (PA-1) | Potency (SKOV3) | Potency (Tov-21-G) | Potency (Tov112D)

C/C=C/C=C/C=C/C(=O)N(C)C(C(=O)NC(C)C(=O)N1CCCC1C(N)=O)C(C)C (stereo not given)
inactive: Potency (C33A) | Potency (CAOV3) | outcome (CASKI) | Potency (Es-2) | Potency (HeLa) | Potency (Hek293T) | Potency (JEG-3) | Potency (OV90) | Potency (PA-1) | Potency (SKOV3) | Potency (Tov-21-G) | Potency (Tov112D)

COC(=O)C(Cc1ccccc1)NC(=O)c1ccccc1 (stereo not given)
inactive: Potency (C33A) | Potency (CAOV3) | outcome (CASKI) | Potency (Es-2) | Potency (HeLa) | Potency (Hek293T) | Potency (JEG-3) | Potency (OV90) | Potency (PA-1) | Potency (SKOV3) | Potency (Tov-21-G) | Potency (Tov112D)

C=C1CCC[C@]2(C)CC[C@@](O)(C(=C)C(=O)O)C[C@@H]12
inactive: Potency (C33A) | Potency (CAOV3) | outcome (CASKI) | Potency (Es-2) | Potency (HeLa) | Potency (Hek293T) | Potency (JEG-3) | Potency (OV90) | Potency (PA-1) | Potency (SKOV3) | Potency (Tov-21-G) | Potency (Tov112D)

O=C(O)CC1CCC(c2ccc(-c3ccc(Nc4ccc(C(F)(F)F)nc4)cn3)cc2)CC1 (stereo not given)
inactive: Potency (C33A) | Potency (CAOV3) | outcome (CASKI) | Potency (Es-2) | Potency (HeLa) | Potency (Hek293T) | Potency (JEG-3) | Potency (OV90) | Potency (PA-1) | Potency (SKOV3) | Potency (Tov-21-G) | Potency (Tov112D)

C[C@H](/C=C/[C@@]1(O)[C@H](C)CC(=O)CC1(C)C)O[C@@H]1O[C@H](CO[C@@H]2OC[C@@H](O)[C@H](O)[C@H]2O)[C@@H](O)[C@H](O)[C@H]1O
inactive: Potency (C33A) | Potency (CAOV3) | outcome (CASKI) | Potency (Es-2) | Potency (HeLa) | Potency (Hek293T) | Potency (JEG-3) | Potency (OV90) | Potency (PA-1) | Potency (SKOV3) | Potency (Tov-21-G) | Potency (Tov112D)

COC(=O)[C@@H](NC(=O)[C@H](CC(C)C)NC(=O)N(Cc1ccccc1)C[C@@H](O)[C@H](Cc1ccccc1)NC(=O)OC(C)(C)C)C(C)C
inactive: activity change, negative = cytotoxicity (C33A) 9.01% [at 11.6 µM] | activity change, negative = cytotoxicity (CAOV3) -0.568% [at 11.6 µM] | activity change, negative = cytotoxicity (CASKI) 1.08% [at 11.6 µM] | activity change, negative = cytotoxicity (Es-2) 0.55% [at 11.6 µM] | activity change, negative = cytotoxicity (HeLa) 4.24% [at 11.6 µM] | activity change, negative = cytotoxicity (Hek293T) -2.96% [at 11.6 µM] | activity change, negative = cytotoxicity (JEG-3) -2.99% [at 11.6 µM] | activity change, negative = cytotoxicity (OV90) -5.58% [at 11.6 µM] | activity change, negative = cytotoxicity (PA-1) 4.66% [at 11.6 µM] | activity change, negative = cytotoxicity (SKOV3) 21.9% [at 11.6 µM] | activity change, negative = cytotoxicity (Tov-21-G) -1.16% [at 11.6 µM] | activity change, negative = cytotoxicity (Tov112D) 11% [at 11.6 µM]
